DRD3 agonist – agonists of human D3 dopamine receptor; max activation, %; AID 652048; 0.58% of 410,000 active; P35462; D3R DiscoveRx beta-arrestin cells, luminescence, 90 min; in the data active means max activation above about 30%; further: 0% is about no effect
Target sequence (P35462 whole entry, looked up): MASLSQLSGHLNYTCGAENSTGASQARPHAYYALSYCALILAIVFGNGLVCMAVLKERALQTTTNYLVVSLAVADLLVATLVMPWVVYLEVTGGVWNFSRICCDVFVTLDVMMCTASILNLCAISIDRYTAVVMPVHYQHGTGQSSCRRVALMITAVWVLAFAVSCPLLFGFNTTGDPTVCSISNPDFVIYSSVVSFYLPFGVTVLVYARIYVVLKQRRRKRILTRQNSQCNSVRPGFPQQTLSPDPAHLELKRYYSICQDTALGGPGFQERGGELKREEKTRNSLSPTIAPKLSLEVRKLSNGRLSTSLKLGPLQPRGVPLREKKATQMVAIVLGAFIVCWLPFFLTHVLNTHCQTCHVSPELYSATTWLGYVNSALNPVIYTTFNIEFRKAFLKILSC
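Agonist-mode cell screen: cells plated at 1500/well and incubated overnight at 37 °C, then exposed to library compounds for 90 min at 37 °C. Detection reagent was added for 30–60 min at room temperature, and luminescence was read.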
D1 potentiator – potentiators of human D1 dopamine receptor. P21728. HEK293 TREx D1 cells, calcium flux, dopamine EC20 potentiation. potentiation, % at 10 µM. 0.036% of 360,000 active; in the data active means potentiation above about 30%; further: 0% is about no effect
D3 antag – D3 dopamine receptor (human) antagonism | 2.5% of 360,000 active | AID 652054 | max response, negative = inhibition, % | D3R cells, DiscoveRx beta-arrestin luminescence, antagonist mode; stronger effect = lower value; in the data active means max response below about -50%; inconclusive means no clear call, values can overlap the other calls; further: on the % scale 0 is the no-effect control and ±100 the full control effect
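Cells expressing the human receptor were seeded at 1500 cells/well, incubated overnight at 37 degrees C in 5% CO2, then exposed to library compounds with dopamine controls for 90 minutes at 37 degrees C before luminescent detection.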
D1 antagonist – blocks dopamine activation of the human D1 receptor; AID 504652; P21728; activity change, negative = inhibition, % at 10 µM; 3.2% of 360,000 active; HEK293 TREx D1 cells, calcium flux, dopamine EC80; stronger effect = lower value; in the data active means activity change below about -30%; further: on the % scale 0 is the no-effect control and ±100 the full control effect
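Compound effects on dopamine-evoked calcium signalling were measured in tetracycline-induced HEK293 Trex D1 cells. Dopamine at EC80 followed a 180 s compound pre-read, and fluorescence was tracked kinetically for 180 s more.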
BCR signal inh – inhibitors of chronic active B-cell receptor signaling. 0.05% of 340,000 active. ABC-DLBCL IkBa-CBG/CBR reporter, luminescence ratio, 4 h. Potency, µM (series often up to 46.1 µM), inactives show top-dose activity change, negative = inhibition, hits mostly inhibitors; active means well fitted inhibition curve with a large enough effect in the signal ratio, with a control signal flat, not every such curve was filed as active; inconclusive means small, poorly fitted or top-dose-only effect, or effect the other way, or a change in a side signal; the % refers to the signal ratio;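 further: potency means the concentration at half of the fitted maximal effect; plate controls were basal doxycycline-induced cells for no effect and cells given 10 µM MG132 for full effect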
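TMD8 human ABC-DLBCL cells with doxycycline-inducible IκBα–green luciferase fusion and unfused red luciferase, in 0.5% FBS medium; compounds up to 46 uM, 4 h at 37C. Green/red luminescence ratio, filter-overlap corrected, fitted to concentration-response curves.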
D1 ag – agonists of human D1 dopamine receptor; P21728; HEK293 T-REx D1 cells, calcium flux, agonist mode; activation, % at 2 µM; 1% of 360,000 active; AID 504660; in the data active means activation above about 30%; further: 0% is about no effect
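Inducible HEK293 T-REx D1 cells, force-coupled to calcium signalling, were plated at 4000 cells/well with tetracycline and held overnight at 30 C. After no-wash calcium dye loading, compound-evoked calcium rise over 180 s flagged agonists.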
* marks the source's active call; other numbers are inactive results; u = inconclusive; x = no result given. Rows were chosen to be rich in hits. Some 6% of all compounds tested hit in one or more screens of this group.

SMILES | DRD3 agonist | D1 potentiator | D3 antag | D1 antagonist | BCR signal inh | D1 ag
CCc1nnc(NS(=O)(=O)c2ccc(NCc3cc(Cl)cc(Cl)c3O)cc2)s1 | -10 | 0 | -29 | 6 | u | 33*
COc1ccc(NC(=O)C(OC(=O)CNC(=O)c2ccccc2)c2ccccc2)cc1Cl (stereo not given) | x | 3 | x | 12 | x | 3
O=C(NC1CC1)c1cccc(NC(=O)C2CCN(S(=O)(=O)c3ccccc3C(F)(F)F)CC2)c1 | 1 | x | 3 | x | x | x
Cc1cc2c(s1)c(C=O)c(C(=O)NCc1ccccc1F)n2C | x | -6 | x | -13 | 26% | 2
CCOc1ccc(N(CC(=O)Nc2ccccc2OC)S(=O)(=O)c2ccccc2)cc1 | -6 | -4 | -24 | -1 | 16µM* | 3
COc1ccc(N2CCN(C(=O)c3ccc(Cl)c(S(=O)(=O)N4CCOCC4)c3)CC2)cc1 | 6 | x | 2 | x | x | x
COc1cccc(CNC(=O)CCC2CCCN(C/C=C/c3ccccc3OC)C2)c1 (stereo not given) | -13 | -5 | -55* | -17 | u | 6
Cc1c2ccccc2nc2ccccc12 | -8 | x | 0 | x | x | x
c1ccc2c(c1)ccn1c(Cc3ccsc3)c(C3CCCCC3)nc21 | -17 | x | -83* | x | x | x
COc1ccc(N2CC(O)(c3ccc(OC(F)F)cc3)[N+]3=C2CCCC3)cc1 (stereo not given) | -14 | 5 | -50* | 13 | -1% | 2
COc1ccc(NC(=O)CCC(=O)OCC(=O)c2ccc(Oc3ccc([N+](=O)[O-])cc3)cc2)cc1 | 6 | -4 | -7 | -2 | 4% | 3
CC1(C(=O)O)CCCN(C(=O)c2ccc(OC(F)F)cc2)C1 (stereo not given) | 0 | x | -4 | x | x | x
CCN(C(=O)c1c([N+](=O)[O-])cnn1C)c1ccccc1 | -2 | x | -21 | x | x | x
CC(C)N(Cc1ccccc1)C(=O)c1cc2ccc3cccnc3c2[nH]1 | 5 | 4 | x | -34* | x | 6
COc1ccc(OCCn2c(=N)n(CCO)c3ccccc32)cc1 | -1 | -4 | -3 | 12 | -5% | 4
CCN1CC=C2C(C#N)=C(N)C(C#N)(C#N)C(c3cc(Cl)ccc3Cl)C2C1 (stereo not given) | -18 | -5 | -90* | 20 | 4% | 6
Cc1cccc(N2CCN(C(=O)c3cc4ccc5cccnc5c4[nH]3)CC2)c1C | -10 | -4 | x | 18 | x | 2
CC1CCCC/C1=N\Nc1ccc(S(N)(=O)=O)cc1[N+](=O)[O-] (stereo not given) | 0 | -3 | 15 | -30* | 7% | 6
CCOc1ccc(C2CC=C(C(C)=O)CN2S(=O)(=O)c2ccc(C)cc2)cc1 (stereo not given) | -4 | x | -8 | x | x | x
COc1ccc(Nc2nc3cc(Cl)c(Cl)cc3n3cnnc23)cc1Cl | 3 | 3 | x | -1 | x | 0
CC1(Oc2cccc(F)c2)CCN(Cc2csc3ccccc23)C1 (stereo not given) | -11 | x | -106* | x | x | x
COc1cc(/C=C(/C#N)C(=O)Nc2ccc(C)cc2)ccc1Oc1nc(Cl)ncc1F | -1 | -5 | -6 | -31* | u | 7
COC(=O)c1ccccc1NC(=O)CSc1nc2ccccc2nc1Cc1ccccc1OC | -8 | -4 | x | -14 | x | 2
CCn1c(=O)cc(OCC(=O)Nc2ccccc2Cl)c2ccccc21 | 10 | 1 | x | 8 | 8% | 1
Cc1n[nH]c(=O)nc1NC1CCCCC1 | -3 | 2 | 11 | -44* | -6% | 0
SMILES | DRD3 agonist | D1 potentiator | D3 antag | D1 antagonist | BCR signal inh | D1 ag
Cn1cccc1-c1nc2ccccc2n1Cc1ccccc1 | -1 | -5 | -54* | -12 | 15% | 3
CCc1cc(C(=O)NNC(=O)CCN2CCN(c3ccccc3)CC2)sc1C | 6 | -11 | -63* | -28 | 0% | 0
CC1CCN(CCCNC(=O)c2cc3c(s2)-c2ccccc2OC3)CC1 | -13 | -22 | -83* | -19 | 7% | 16
O=C(NC(c1ccc(F)cc1)c1ccc2ccccc2n1)C1CCN(CCOc2ccc(Cl)cc2)CC1 (stereo not given) | -24 | x | -118* | x | x | x
O=C(O)c1cccc(S(=O)(=O)Nc2ccc3oc(=O)sc3c2)c1 | -2 | -1 | -87* | 5 | 2% | 3
COCCNC(=O)C1(C)CCCN(Cc2ccccc2N(C)C)C1 (stereo not given) | 5 | x | 0 | x | x | x
CCOc1ccc(S(=O)(=O)Nc2nc3ccccc3nc2-n2ccc(=NC(=O)c3ccccc3C)cc2)cc1 | 18 | -9 | 15 | -19 | 2% | 62*
Cc1ccc2[nH]c3c(c2c1)CCN(C)C3 | -20 | -5 | -60* | 4 | -4% | 2
CCCCn1c(NCc2ccccc2NS(=O)(=O)c2ccc(C)cc2)nc2ccccc21 | -10 | -13 | -29 | -32* | 1% | 4
CC1(c2cccc(Br)c2)NC(=O)N(CC(=O)NC2CCCCC2)C1=O (stereo not given) | -20 | -2 | 6 | -34* | -3% | 0
Cc1ccc(C(=O)CC(=O)c2ccccc2C)c(O)c1 | 11 | 4 | -50* | -1 | -3% | 0
CCc1ccccc1NC(=O)CSc1nc2c(oc3ccccc32)c(=O)n1C | 8 | -5 | x | 10 | x | 1
O=C(N/N=C/c1ccc(O)cc1O)c1ccncc1 | 42* | 1 | 29 | -15 | -7% | 5
CN(C)C(=O)CSc1nnc2sc3ccccc3n12 | 2 | -7 | -26 | -3 | 4% | 2
Cc1ccccc1C(=O)N=c1ccn(-c2nc3ccccc3nc2NS(=O)(=O)c2ccccc2)cc1 | -5 | -7 | -5 | 0 | -10% | 39*
COc1ccccc1C(=O)NCC(=O)N=Nc1c(O)n(C(C)C)c2ccccc12 | -15 | 0 | -59* | 3 | -26% | 3
Fc1ccc(Br)cc1C1C=C(c2ccc(Br)s2)Nc2ncnn21 (stereo not given) | -8 | 0 | -24 | -12 | u | 10
CCOC(=O)C1CCC(CN(Cc2ccc(Cl)cc2)S(=O)(=O)c2ccc(Br)cc2)CC1 (stereo not given) | 3 | 0 | x | -9 | 0% | 2
CCc1ccc(NS(=O)(=O)c2ccc(C(=O)N(C)C)s2)cc1 | -14 | 1 | x | 1 | x | 2
CCN1C(=O)[C@H]2[C@@H](c3ccc(-c4ccc(F)cc4)c(OC)c3)N[C@@](C)(C(=O)OC)[C@H]2C1=O | -12 | -8 | -51* | -3 | u | -1
COc1cc(Cl)ccc1OC1(C)CCN(Cc2ccccc2OC(F)F)C1 (stereo not given) | -18 | x | u | x | x | x
Nc1[nH]n2c(=O)c3c(nc2c1N=Nc1ccc(Cl)cc1)CCCC3 | -14 | -14 | 33 | -50* | -9% | 2

Bioassay records as filed in PubChem.
